According to the supplement of paper PMC10849652:
The full data set covers some 7,900 targets. This sample favours those with a hit. About 0.6% of all pairs of compound and target were hits.

What was measured:
Assay in all cases: log2 fold change, soluble protein after heating vs DMSO (PISA); higher = thermal stabilisation; K562 cells, 10 uM, 30 min; active = over 0.2 and 3.5 SD of the protein, either way, in both replicates (recomputed)
[1] = compound: CC[C@@H]1C(=O)N(C)c2cnc(Nc3ccc(C(=O)NC4CCN(C)CC4)cc3OC)nc2N1C1CCCC1
In short: (§1)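 Thermal stability values are relative to control samples and come from duplicates. They are expressed as log2 fold changes. For measurement, K562 cells (2×10^6 cells/mL) received 10 μM compound for 30 min, and aliquots were heated for 3 min over 48°C-58°C, pooled, and extracted at 4°C in PBS with 0.5% NP-40. Soluble protein, the supernatant after 21,000xg for 90 min, was quantified by TMTpro 16plex LC-MS/MS with equalised channel sums.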

volasertib = compound: CC[C@@H]1C(=O)N(C)c2cnc(Nc3ccc(C(=O)N[C@H]4CC[C@H](N5CCN(CC6CC6)CC5)CC4)cc3OC)nc2N1C(C)C [volasertib]
In short: as §1

[2] = compound: CC[C@H](C)N1C=C(C2=C(C=C(C=C21)C3=CN=C(C=C3)N4CCNCC4)C(=O)NCC5=C(C=C(NC5=O)C)C)C
In short: as §1

epoxomicin = compound: CC[C@H](C)[C@@H](C(=O)N[C@@H]([C@@H](C)O)C(=O)N[C@@H](CC(C)C)C(=O)[C@]1(CO1)C)NC(=O)[C@H]([C@@H](C)CC)N(C)C(=O)C [epoxomicin]
In short: as §1

[3] = compound: CCn1c(C(=O)N(C2CC2)C2CC2)cc2c3c(ncn3C)c(Nc3cc(C)n(C)n3)nc21
In short: as §1

[4] = compound: CCn1cc(-c2ccnc3[nH]c(-c4cccc(CN(C)C)c4)cc23)c(-c2ccc(NC(=O)N(C)C)cc2)n1
In short: as §1

[5] = compound: CN(C)CC(=O)Nc1ccc2[nH]c(=O)c3ccccc3c2c1
In short: as §1

rosiglitazone = compound: CN(CCOC1=CC=C(C=C1)C[C@H]2C(=O)NC(=O)S2)C3=CC=CC=N3 (racemic) [rosiglitazone]
In short: as §1

[6] = compound: CN1C2=C(C3=C1C(=O)N(N=C3)CC4=CC(=CC=C4)N)SC(=C2)S(=O)C
In short: as §1

[7] = compound: CN1CCC(CNc2ccc3ncc(-c4cccc(OC(F)(F)F)c4)n3n2)CC1
In short: as §1

saracatinib = compound: CN1CCN(CCOc2cc(OC3CCOCC3)c3c(Nc4c(Cl)ccc5c4OCO5)ncnc3c2)CC1 [saracatinib]
In short: as §1

sotrastaurin = compound: CN1CCN(c2nc(C3=C(c4c[nH]c5ccccc45)C(=O)NC3=O)c3ccccc3n2)CC1 [sotrastaurin]
In short: as §1

alvocidib = compound: CN1CC[C@H](c2c(O)cc(O)c3c(=O)cc(-c4ccccc4Cl)oc23)[C@H](O)C1 [alvocidib]
In short: as §1

Tubastatin A = compound: CN1CCc2c(c3ccccc3n2Cc2ccc(C(=O)NO)cc2)C1 [Tubastatin A]
In short: as §1

[8] = compound: CNC(=O)C1=CC=CC=C1NC2=NC(=NC=C2Cl)NC3=C(C=C(C=C3)N4CCOCC4)OC
In short: as §1

defactinib = compound: CNC(=O)c1ccc(Nc2ncc(C(F)(F)F)c(NCc3nccnc3N(C)S(C)(=O)=O)n2)cc1 [defactinib]
In short: as §1

rucaparib = compound: CNCc1ccc(-c2[nH]c3cc(F)cc4c3c2CCNC4=O)cc1 [rucaparib]
In short: as §1

[9] = compound: CNc1nc(-c2ccc3c(N)n[nH]c3c2)cc(N2C[C@@H](C(=O)NC3CCCCC3)CC[C@H]2C)n1
In short: as §1

encorafenib = compound: COC(=O)N[C@@H](C)CNc1nccc(-c2cn(C(C)C)nc2-c2cc(Cl)cc(NS(C)(=O)=O)c2F)n1 [encorafenib]
In short: as §1

[10] = compound: COC(=O)[C@H](CCSC)NC(=O)C1=C(C=C(C=C1)NC[C@H](CS)N)C2=CC=CC=C2
In short: as §1

Measured: log2 fold change

OXR1 (UniProt Q8N573)
active: [7] -0.257
inactive: [1] -0.052 | volasertib -0.071 | [2] 0.035 | epoxomicin -0.013 | [3] 0.006 | [4] 0.026 | [5] 0.062 | rosiglitazone 0.005 | [6] -0.033 | saracatinib -0.039 | sotrastaurin -0.049 | alvocidib -0.011 | Tubastatin A 0.008 | [8] -0.038 | defactinib -0.059 | rucaparib -0.014 | [9] -0.063 | encorafenib 0 | [10] 0.003

NSMCE4A (UniProt Q9NXX6)
inactive: [1] 0.069 | volasertib 0.053 | [2] 0.103 | epoxomicin -0.02 | [3] 0.112 | [4] -0.251 | [5] -0.13 | rosiglitazone 0.057 | [6] -0.33 | [7] -0.009 | saracatinib 0.109 | sotrastaurin 0.015 | alvocidib -0.003 | Tubastatin A 0.05 | [8] -0.112 | defactinib -0.086 | rucaparib 0 | [9] -0.114 | encorafenib -0.064 | [10] -0.002

NBN (UniProt O60934)
active: volasertib -0.219
inactive: [1] -0.072 | [2] 0.031 | epoxomicin 0.073 | [3] -0.038 | [4] 0.002 | [5] 0.061 | rosiglitazone 0.034 | [6] -0.043 | [7] -0.116 | saracatinib -0.008 | sotrastaurin -0.03 | alvocidib -0.197 | Tubastatin A 0.191 | [8] -0.065 | defactinib -0.159 | rucaparib 0.006 | [9] 0.049 | encorafenib 0.003 | [10] -0.019

NAP1L1 (UniProt P55209)
Chain of UniProt P55209 (P55209 whole entry, looked up): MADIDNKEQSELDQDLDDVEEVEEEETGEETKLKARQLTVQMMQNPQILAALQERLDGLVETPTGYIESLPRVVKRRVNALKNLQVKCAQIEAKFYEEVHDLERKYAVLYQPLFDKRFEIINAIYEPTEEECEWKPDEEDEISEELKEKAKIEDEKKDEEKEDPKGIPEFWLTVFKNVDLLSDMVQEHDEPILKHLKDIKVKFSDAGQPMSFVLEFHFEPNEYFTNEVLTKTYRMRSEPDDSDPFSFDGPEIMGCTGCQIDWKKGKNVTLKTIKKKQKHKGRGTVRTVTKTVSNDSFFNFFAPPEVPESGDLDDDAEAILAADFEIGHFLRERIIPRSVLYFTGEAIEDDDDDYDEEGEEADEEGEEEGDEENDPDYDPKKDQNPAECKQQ
inactive: [1] -0.112 | [2] 0.005 | epoxomicin 0.048 | [3] 0.007 | [4] -0.008 | [5] 0.013 | rosiglitazone 0.014 | [6] 0.003 | [7] -0.038 | saracatinib 0.042 | sotrastaurin -0.039 | alvocidib -0.045 | Tubastatin A -0.008 | [8] 0.053 | defactinib -0.008 | rucaparib 0.039 | [9] -0.084 | encorafenib 0.048 | [10] 0.023
active: volasertib -0.237

ORC3 isoform 2 (UniProt Q9UBD5)
inactive: [1] -0.046 | volasertib -0.396 | [2] 0.044 | epoxomicin 0.181 | [3] -0.053 | [4] -0.017 | [5] 0.067 | rosiglitazone 0.059 | [6] -0.034 | [7] -0.376 | saracatinib 0.001 | sotrastaurin 0.011 | alvocidib -0.299 | Tubastatin A 0.006 | [8] -0.078 | defactinib -0.288 | rucaparib 0 | [9] 0.014 | encorafenib 0.288 | [10] 0.06

MON1B (UniProt Q7L1V2)
Chain of UniProt Q7L1V2 (Q7L1V2 whole entry, looked up): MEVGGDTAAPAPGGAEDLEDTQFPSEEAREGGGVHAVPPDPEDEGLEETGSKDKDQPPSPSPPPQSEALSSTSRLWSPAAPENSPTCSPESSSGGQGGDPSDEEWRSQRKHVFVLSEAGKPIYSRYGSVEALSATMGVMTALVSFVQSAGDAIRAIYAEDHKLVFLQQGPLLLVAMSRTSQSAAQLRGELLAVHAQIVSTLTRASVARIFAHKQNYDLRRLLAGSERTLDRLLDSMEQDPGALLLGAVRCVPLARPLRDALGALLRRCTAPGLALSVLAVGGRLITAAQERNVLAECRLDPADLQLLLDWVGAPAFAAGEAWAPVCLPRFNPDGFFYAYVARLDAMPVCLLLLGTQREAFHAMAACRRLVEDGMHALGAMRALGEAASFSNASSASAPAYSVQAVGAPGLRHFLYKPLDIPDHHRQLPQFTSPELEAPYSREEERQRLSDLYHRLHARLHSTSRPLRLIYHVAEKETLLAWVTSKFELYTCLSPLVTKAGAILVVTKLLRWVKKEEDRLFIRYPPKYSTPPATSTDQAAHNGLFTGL
inactive: [1] -0.002 | volasertib -0.183 | [2] -0.021 | epoxomicin -0.028 | [3] -0.025 | [4] 0.013 | [5] -0.024 | rosiglitazone 0.016 | [6] -0.011 | saracatinib 0.005 | sotrastaurin -0.028 | alvocidib -0.057 | Tubastatin A 0.048 | [8] -0.011 | defactinib 0.016 | rucaparib -0.015 | [9] -0.036 | encorafenib 0.037 | [10] -0.013
active: [7] -0.377

NOP58 (UniProt Q9Y2X3)
Chain of UniProt Q9Y2X3 (Q9Y2X3 whole entry, looked up): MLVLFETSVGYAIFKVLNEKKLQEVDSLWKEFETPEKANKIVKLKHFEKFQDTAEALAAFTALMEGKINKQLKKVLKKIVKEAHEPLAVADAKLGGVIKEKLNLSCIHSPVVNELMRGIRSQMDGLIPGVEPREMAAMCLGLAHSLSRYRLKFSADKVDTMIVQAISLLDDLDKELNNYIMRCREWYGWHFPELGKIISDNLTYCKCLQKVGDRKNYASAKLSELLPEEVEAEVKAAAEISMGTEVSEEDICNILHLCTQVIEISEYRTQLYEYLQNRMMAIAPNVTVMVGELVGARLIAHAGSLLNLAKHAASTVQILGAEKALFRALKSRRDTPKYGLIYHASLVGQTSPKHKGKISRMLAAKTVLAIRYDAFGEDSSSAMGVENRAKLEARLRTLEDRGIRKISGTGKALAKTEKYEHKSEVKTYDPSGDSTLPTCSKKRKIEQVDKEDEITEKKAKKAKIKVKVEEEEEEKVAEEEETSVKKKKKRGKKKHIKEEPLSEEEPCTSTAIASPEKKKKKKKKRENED
inactive: [1] 0.095 | volasertib -0.066 | [2] 0.057 | epoxomicin -0.263 | [3] 0.005 | [4] 0.192 | [5] 0.052 | rosiglitazone -0.052 | [6] 0.234 | [7] 0.2 | saracatinib -0.044 | sotrastaurin -0.008 | alvocidib 0.075 | Tubastatin A 0.014 | [8] -0.058 | defactinib -0.004 | rucaparib 0.304 | [9] -0.01 | encorafenib 0.106 | [10] -0.076

NELFB isoform 2 (UniProt Q8WX92)
Chain of UniProt Q8WX92 (Q8WX92 whole entry, looked up): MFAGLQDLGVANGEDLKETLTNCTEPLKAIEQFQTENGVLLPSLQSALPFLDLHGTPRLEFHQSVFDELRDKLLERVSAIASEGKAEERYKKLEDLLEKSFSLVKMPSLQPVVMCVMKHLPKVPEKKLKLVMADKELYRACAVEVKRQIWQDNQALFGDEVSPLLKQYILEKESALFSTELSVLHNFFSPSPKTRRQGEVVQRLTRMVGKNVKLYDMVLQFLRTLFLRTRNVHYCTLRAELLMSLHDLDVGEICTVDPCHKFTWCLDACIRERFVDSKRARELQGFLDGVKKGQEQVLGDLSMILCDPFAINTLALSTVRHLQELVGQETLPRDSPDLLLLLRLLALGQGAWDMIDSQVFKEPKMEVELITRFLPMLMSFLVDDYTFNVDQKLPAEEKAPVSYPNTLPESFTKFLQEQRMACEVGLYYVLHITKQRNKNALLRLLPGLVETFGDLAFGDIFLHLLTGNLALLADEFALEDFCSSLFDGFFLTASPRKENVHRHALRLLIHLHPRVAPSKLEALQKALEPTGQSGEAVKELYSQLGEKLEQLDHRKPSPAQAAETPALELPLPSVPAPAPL
active: volasertib -0.68
inactive: [1] -0.176 | [2] 0.118 | epoxomicin 0.072 | [3] -0.057 | [4] -0.012 | [5] 0.068 | rosiglitazone 0.041 | [6] -0.02 | [7] -0.116 | saracatinib -0.016 | sotrastaurin -0.065 | alvocidib -0.199 | Tubastatin A 0.04 | [8] -0.026 | defactinib -0.199 | rucaparib -0.034 | [9] -0.005 | encorafenib 0.079 | [10] -0.057

OPA1 isoform 2 (UniProt O60313)
active: [7] -0.347
inactive: [1] -0.187 | volasertib -0.264 | [2] 0.039 | epoxomicin 0.027 | [3] -0.047 | [4] -0.081 | [5] 0.023 | rosiglitazone 0.07 | [6] -0.013 | saracatinib -0.072 | sotrastaurin -0.005 | alvocidib -0.047 | Tubastatin A 0.054 | [8] -0.047 | defactinib -0.024 | rucaparib -0.001 | [9] 0.064 | encorafenib 0.056 | [10] -0.047

NPC1 (UniProt O15118)
Chain of UniProt O15118 (O15118 whole entry, looked up): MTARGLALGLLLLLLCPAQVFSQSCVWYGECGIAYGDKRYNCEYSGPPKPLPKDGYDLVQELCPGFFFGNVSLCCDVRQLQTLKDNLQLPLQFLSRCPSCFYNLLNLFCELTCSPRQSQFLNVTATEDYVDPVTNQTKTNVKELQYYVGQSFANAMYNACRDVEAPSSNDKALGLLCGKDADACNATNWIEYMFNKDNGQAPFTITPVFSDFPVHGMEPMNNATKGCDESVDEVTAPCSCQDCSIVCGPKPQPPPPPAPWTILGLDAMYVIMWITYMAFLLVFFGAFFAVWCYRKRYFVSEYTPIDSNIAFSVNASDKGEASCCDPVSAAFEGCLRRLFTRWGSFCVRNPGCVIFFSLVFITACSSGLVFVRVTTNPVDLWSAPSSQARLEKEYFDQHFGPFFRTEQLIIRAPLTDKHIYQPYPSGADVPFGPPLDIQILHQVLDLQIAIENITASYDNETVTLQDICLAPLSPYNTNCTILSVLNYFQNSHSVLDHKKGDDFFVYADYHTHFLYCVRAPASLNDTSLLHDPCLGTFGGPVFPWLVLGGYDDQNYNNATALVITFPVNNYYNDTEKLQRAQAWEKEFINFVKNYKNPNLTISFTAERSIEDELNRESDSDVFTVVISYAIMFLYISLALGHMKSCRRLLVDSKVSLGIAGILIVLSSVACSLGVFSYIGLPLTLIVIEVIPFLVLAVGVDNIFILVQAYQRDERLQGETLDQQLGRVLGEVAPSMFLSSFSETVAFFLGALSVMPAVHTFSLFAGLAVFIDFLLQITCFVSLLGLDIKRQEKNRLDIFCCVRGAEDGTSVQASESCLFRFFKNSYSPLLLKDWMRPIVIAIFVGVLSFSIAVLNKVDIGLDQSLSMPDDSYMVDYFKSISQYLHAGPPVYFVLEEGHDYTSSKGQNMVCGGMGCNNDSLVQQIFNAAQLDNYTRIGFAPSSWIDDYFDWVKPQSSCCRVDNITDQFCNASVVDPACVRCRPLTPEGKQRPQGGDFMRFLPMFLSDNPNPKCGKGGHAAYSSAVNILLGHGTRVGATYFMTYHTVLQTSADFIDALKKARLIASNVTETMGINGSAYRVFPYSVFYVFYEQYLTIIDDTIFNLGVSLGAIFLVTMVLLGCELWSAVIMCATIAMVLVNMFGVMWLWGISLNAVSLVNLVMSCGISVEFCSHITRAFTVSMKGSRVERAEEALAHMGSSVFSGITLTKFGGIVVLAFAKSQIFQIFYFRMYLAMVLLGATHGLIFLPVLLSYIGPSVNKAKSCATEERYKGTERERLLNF
inactive: [1] -0.016 | volasertib -0.072 | [2] -0.031 | epoxomicin -0.02 | [3] 0.009 | [4] 0.005 | [5] -0.029 | rosiglitazone -0.018 | [6] 0.004 | [7] 0.012 | saracatinib 0.077 | sotrastaurin 0.007 | alvocidib 0.041 | Tubastatin A -0.045 | [8] 0.02 | defactinib 0.01 | rucaparib -0.147 | [9] -0.049 | encorafenib -0.012 | [10] -0.006

NFE2 (UniProt Q16621)
Chain of UniProt Q16621 (Q16621 whole entry, looked up): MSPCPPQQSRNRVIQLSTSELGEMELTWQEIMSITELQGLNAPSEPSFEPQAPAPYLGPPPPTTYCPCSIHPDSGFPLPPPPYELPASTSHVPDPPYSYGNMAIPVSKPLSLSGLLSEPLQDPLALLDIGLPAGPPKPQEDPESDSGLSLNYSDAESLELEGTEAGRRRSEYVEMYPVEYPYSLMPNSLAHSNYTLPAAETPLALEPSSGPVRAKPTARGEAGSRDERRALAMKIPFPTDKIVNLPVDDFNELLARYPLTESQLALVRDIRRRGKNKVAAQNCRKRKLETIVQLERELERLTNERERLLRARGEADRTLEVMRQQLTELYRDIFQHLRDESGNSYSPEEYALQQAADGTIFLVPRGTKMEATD
inactive: [1] -0.136 | volasertib -0.227 | [2] 0.018 | epoxomicin 0.173 | [3] 0.012 | [4] 0.084 | [5] 0.273 | rosiglitazone 0 | [6] -0.015 | [7] -0.145 | saracatinib 0.011 | sotrastaurin -0.096 | alvocidib -0.182 | Tubastatin A 0.093 | [8] -0.025 | defactinib -0.037 | rucaparib -0.075 | [9] -0.065 | encorafenib 0.018 | [10] -0.06

NUP107 (UniProt P57740)
Chain of UniProt P57740 (P57740 whole entry, looked up): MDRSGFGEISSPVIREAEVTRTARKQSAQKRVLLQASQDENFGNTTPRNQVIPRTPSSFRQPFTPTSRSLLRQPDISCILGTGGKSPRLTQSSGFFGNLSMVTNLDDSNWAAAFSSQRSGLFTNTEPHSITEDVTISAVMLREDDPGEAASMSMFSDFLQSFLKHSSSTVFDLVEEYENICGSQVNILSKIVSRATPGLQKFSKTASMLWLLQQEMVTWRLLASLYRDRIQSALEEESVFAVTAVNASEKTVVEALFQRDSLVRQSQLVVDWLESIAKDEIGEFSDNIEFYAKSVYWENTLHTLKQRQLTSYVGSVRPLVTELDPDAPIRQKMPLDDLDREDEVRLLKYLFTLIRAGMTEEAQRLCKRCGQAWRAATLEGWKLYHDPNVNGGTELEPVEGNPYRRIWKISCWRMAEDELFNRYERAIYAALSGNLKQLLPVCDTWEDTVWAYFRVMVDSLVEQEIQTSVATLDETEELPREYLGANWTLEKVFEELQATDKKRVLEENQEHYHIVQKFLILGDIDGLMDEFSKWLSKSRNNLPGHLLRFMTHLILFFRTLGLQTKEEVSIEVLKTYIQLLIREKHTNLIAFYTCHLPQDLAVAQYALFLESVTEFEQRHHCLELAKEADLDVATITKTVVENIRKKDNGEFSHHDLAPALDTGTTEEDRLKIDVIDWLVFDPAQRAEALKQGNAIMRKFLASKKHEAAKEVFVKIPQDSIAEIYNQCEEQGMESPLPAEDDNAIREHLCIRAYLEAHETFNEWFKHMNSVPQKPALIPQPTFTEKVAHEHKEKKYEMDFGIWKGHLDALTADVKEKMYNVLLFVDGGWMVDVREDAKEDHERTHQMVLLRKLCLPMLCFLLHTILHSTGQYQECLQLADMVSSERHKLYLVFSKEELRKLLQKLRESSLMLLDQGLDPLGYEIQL
active: [7] 0.628
inactive: [1] 0.038 | volasertib -0.182 | [2] 0.106 | epoxomicin -0.053 | [3] -0.069 | [4] 0.169 | [5] -0.048 | rosiglitazone 0.057 | [6] 0.053 | saracatinib -0.017 | sotrastaurin -0.103 | alvocidib -0.056 | Tubastatin A 0.067 | [8] 0.023 | defactinib -0.081 | rucaparib 0.041 | [9] 0.02 | encorafenib 0.111 | [10] 0

MKRN2 (UniProt Q9H000)
inactive: [1] -0.08 | [2] 0.106 | epoxomicin -0.068 | [3] -0.064 | [4] 0.193 | [5] 0.126 | rosiglitazone 0.063 | [6] 0.152 | [7] 0.082 | saracatinib -0.203 | sotrastaurin -0.024 | alvocidib -0.002 | Tubastatin A 0.177 | [8] -0.08 | defactinib -0.049 | rucaparib 0.258 | [9] 0.007 | encorafenib 0.109 | [10] -0.005
active: volasertib -0.633

MSTO1 (UniProt Q9BUK6)
inactive: [1] 0.014 | volasertib -0.012 | [2] 0.046 | epoxomicin 0.044 | [3] 0.038 | [4] -0.119 | [5] 0.071 | rosiglitazone 0.119 | [6] -0.057 | [7] -0.185 | saracatinib 0.047 | sotrastaurin 0.025 | alvocidib -0.001 | Tubastatin A 0.023 | [8] -0.031 | defactinib -0.045 | rucaparib -0.029 | encorafenib 0.04 | [10] 0.034
active: [9] 0.235

MRPS33 (UniProt Q9Y291)
inactive: [1] 0.016 | volasertib 0.025 | [2] 0.057 | epoxomicin -0.012 | [3] 0 | [4] -0.011 | [5] -0.01 | rosiglitazone -0.007 | [6] -0.001 | [7] 0.017 | saracatinib -0.033 | sotrastaurin -0.077 | alvocidib -0.038 | Tubastatin A 0.02 | [8] -0.018 | defactinib 0.087 | rucaparib 0.119 | [9] 0.04 | encorafenib 0.024 | [10] 0.02

OTUD6B (UniProt Q8N6M0)
Chain of UniProt Q8N6M0 (Q8N6M0 whole entry, looked up): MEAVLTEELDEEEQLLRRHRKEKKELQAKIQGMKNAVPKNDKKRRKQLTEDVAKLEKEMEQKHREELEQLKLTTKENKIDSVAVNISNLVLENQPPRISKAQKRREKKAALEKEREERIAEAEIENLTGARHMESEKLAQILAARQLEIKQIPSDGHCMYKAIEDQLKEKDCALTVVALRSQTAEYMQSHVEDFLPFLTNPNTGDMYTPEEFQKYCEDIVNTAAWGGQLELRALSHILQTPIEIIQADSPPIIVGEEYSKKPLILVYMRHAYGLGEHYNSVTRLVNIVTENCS
inactive: [1] -0.163 | [2] 0.036 | epoxomicin 0.094 | [3] -0.032 | [4] -0.055 | [5] 0.066 | rosiglitazone 0.09 | [6] -0.019 | [7] -0.137 | saracatinib -0.009 | sotrastaurin -0.035 | alvocidib -0.147 | Tubastatin A -0.007 | [8] -0.008 | defactinib -0.138 | rucaparib 0.019 | [9] 0.001 | encorafenib 0.122 | [10] -0.055
active: volasertib -0.435
